PubChem BioAssay
The source made the active and inactive calls. Unless noted, no rule for the calls is given here.

Assays:
[1] = anti-His antibody binders, primary screen, artefact control for SMM control protein annotation, biochemical, small-molecule microarray, 635 nm fluorescence (AID 1128); conditions: anti-His Alexa647 antibody binding, higher = more signal;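 also: score merges feature fluorescence with signal-to-noise for each printed compound spot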
[2] = tested on: Human papillomavirus type 1a E7 protein (residues 1-88); assay: HPV1a E7 small-molecule binders, primary screen, biochemical, small-molecule microarray, residues 1-88, 635 nm (AID 1129); conditions: small-molecule microarray binding, fluorescence 635 nm; higher = more signal
[3] = target: Focal adhesion kinase 1 (Homo sapiens) (UniProt Q05397); assay: small-molecule microarray binders of FAK, primary screen, biochemical, 635/667 nm fluorescence, BSA, DTT (AID 1130); conditions: PTK2 binding, 635 nm fluorescence, higher = more signal;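 also: composite of spot emission at 667 nm and signal to noise over triplicate slides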
Chain of Focal adhesion kinase 1 (Homo sapiens) (Q05397 whole entry, looked up): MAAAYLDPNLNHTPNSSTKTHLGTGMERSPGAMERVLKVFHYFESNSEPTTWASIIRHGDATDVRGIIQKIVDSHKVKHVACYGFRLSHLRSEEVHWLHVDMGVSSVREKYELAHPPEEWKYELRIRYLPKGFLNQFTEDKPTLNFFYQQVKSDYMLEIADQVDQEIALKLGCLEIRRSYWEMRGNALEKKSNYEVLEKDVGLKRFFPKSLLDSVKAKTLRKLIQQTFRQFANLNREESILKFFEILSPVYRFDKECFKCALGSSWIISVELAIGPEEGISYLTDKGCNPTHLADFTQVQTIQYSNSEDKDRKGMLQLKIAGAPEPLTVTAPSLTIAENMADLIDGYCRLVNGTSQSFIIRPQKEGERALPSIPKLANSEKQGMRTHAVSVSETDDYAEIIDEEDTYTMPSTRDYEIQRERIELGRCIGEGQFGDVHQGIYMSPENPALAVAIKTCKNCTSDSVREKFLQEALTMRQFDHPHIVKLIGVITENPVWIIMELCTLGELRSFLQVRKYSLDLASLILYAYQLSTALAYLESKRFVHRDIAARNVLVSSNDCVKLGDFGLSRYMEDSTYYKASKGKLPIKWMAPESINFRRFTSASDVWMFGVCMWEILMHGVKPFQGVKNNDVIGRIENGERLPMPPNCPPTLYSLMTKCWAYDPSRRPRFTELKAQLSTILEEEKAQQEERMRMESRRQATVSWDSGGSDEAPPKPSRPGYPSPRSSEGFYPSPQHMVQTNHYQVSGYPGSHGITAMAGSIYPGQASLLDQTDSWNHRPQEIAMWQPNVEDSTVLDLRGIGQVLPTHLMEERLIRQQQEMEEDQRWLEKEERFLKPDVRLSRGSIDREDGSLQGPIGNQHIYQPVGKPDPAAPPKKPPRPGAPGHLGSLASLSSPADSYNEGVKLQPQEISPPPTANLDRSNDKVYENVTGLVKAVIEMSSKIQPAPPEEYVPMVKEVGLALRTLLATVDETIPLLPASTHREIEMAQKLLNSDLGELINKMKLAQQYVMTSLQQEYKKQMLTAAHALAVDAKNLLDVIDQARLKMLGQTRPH

[4] = tested on: Fibrinogen (Alexa647-labelled); assay: fibrinogen binders on compound microarrays, profiling panel, artefact control for SMM control-protein annotation, biochemical, small-molecule microarray, 635/667 nm fluorescence (AID 1131); conditions: fibrinogen-A647 binding fluorescence, higher = more signal;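 also: z-score merges 667 nm fluorescence with per-spot signal-to-noise over triplicate slides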
[5] = target: Follistatin (Homo sapiens) (UniProt P19883); assay: follistatin binders on small-molecule microarrays, primary screen, biochemical, small-molecule microarray, 635/667 nm fluorescence (AID 1132); conditions: FST binding, 635 nm fluorescence, higher = more signal
Chain of Follistatin (Homo sapiens) (P19883 whole entry, looked up): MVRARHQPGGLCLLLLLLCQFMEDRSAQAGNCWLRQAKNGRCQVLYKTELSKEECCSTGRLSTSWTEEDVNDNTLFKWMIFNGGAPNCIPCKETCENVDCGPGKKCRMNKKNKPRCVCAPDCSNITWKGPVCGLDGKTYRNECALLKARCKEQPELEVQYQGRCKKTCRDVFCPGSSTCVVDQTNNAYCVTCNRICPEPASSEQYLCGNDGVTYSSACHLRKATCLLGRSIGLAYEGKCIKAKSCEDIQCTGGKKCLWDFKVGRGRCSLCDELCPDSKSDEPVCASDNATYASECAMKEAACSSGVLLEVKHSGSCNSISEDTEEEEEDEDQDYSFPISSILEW

[6] = target: Fibroblast growth factor 2 (Homo sapiens) (UniProt P09038); assay: FGF2 binders on small-molecule microarrays, primary screen, biochemical, small-molecule microarray, 635/667 nm fluorescence (AID 1133); conditions: small-molecule microarray binding, FGF2, fluorescence 635/667; higher = more signal
Chain of Fibroblast growth factor 2 (Homo sapiens) (P09038 whole entry, looked up): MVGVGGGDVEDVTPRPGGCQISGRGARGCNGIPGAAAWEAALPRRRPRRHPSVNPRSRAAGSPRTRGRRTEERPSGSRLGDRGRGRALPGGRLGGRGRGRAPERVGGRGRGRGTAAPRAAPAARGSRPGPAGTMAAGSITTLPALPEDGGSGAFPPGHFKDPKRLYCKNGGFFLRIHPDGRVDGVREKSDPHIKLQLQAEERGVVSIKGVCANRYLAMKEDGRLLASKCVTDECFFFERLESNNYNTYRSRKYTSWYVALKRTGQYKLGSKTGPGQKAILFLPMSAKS

[7] = mitochondrial membrane potential change in A549 cells, profiling panel, cell-based, JC-1 fluorescence, basal, 24 h, 100 nL (AID 1138); conditions: higher = more signal;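 also: A549 lung adenocarcinoma cells under basal conditions with no added stimulus; test concentration not given here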
Lefty1 = Lefty1 binders on small-molecule microarrays, primary screen, biochemical, small-molecule microarray, 635/667 nm fluorescence (AID 1139); conditions: small-molecule microarray binding, fluorescence 635/667; higher = more signal
[8] = tested on: wheat germ agglutinin (Triticum aestivum), Alexa647-labelled; assay: wheat germ agglutinin binders on compound microarrays, profiling panel, artefact control for SMM control-protein annotation, biochemical, small-molecule microarray, 635/667 nm fluorescence (AID 1140); conditions: WGA-A647 binding, 635 nm fluorescence, higher = more signal;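 also: score merges 667 nm feature emission with signal to noise over triplicate slides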
[9] = target: Luciferin 4-monooxygenase (Photinus pyralis) (UniProt P08659); assay: firefly luciferase enzyme inhibitors, primary screen, biochemical, luminescence, purified enzyme, 2006 set (AID 1141); conditions: SteadyGlo luminescence, 30 min, higher = more signal, called active from +8 up or from −8 down;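 also: cell-free assay with purified firefly luciferase at 100 ng per well in PBS; test concentration not given here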
Chain of Luciferin 4-monooxygenase (Photinus pyralis) (P08659 whole entry, looked up): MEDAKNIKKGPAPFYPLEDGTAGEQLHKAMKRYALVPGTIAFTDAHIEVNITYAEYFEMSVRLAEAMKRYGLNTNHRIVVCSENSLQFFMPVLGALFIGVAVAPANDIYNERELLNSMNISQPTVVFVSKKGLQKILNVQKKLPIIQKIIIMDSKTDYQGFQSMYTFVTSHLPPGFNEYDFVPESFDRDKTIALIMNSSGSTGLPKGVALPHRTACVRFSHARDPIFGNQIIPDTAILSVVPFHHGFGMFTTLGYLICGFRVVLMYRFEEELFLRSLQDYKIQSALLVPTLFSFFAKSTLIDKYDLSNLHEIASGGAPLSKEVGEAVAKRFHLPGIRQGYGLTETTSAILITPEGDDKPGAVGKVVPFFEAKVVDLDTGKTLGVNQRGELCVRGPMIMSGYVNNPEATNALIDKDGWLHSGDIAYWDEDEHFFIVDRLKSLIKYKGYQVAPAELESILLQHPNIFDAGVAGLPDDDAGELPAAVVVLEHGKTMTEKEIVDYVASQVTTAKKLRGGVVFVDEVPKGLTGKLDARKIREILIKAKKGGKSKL

[10] = tested on: Wnt5a (protein binding on small-molecule microarray); assay: Wnt5a binders on small-molecule microarray, primary screen, biophysical, 635/667 nm fluorescence (AID 1142); conditions: 635 nm fluorescence, higher = more signal;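 also: fluorescence read at 667 nm with signal to noise per printed feature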
[11] = cell viability in Huh7 cells, primary screen, cytotoxicity control for HCV replication inhibitor project, CellTiter-Glo luminescence, basal, 48 h (AID 1143); conditions: Huh7 HCV replicon, higher = more signal, called active from +8 up or from −8 down;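 also: Huh7 hepatoma cells carrying a hepatitis C replication reporter with no stimulus; test concentration not given here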
[12] = P. aeruginosa biofilm formation inhibitors, primary screen, PAO1 strain, BacTiter-Glo luminescence, LB-PBS (AID 1144); conditions: 12 h, higher = more signal
[13] = CREB reporter modulators without forskolin, primary screen, cell-based, PC12, CRE-LacZ reporter, unstimulated (AID 1145); conditions: no forskolin, luminescence, 4.5 h, higher = more signal, called active from +8 up or from −8 down
[14] = CREB reporter modulators under forskolin, primary screen, cell-based, PC12, CRE-LacZ reporter, forskolin-stimulated (AID 1146); conditions: luminescence, 4.5 h, higher = more signal, called active from +8 up or from −8 down;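 also: PC12 cells with 6xCRE LacZ reporter stimulated by forskolin 10 µM; beta-galactosidase reporter signal reflecting CREB driven transcription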
[15] = target: Streptavidin (Streptomyces avidinii) (UniProt P22629); assay: streptavidin binders on small-molecule microarray, primary screen, artefact control for SMM compound annotation, biophysical, 635/667 nm fluorescence (AID 1147); conditions: streptavidin binding, higher = more signal;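 also: signal reflects streptavidin binding to arrayed compounds as a control protein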
Chain of Streptavidin (Streptomyces avidinii) (P22629 whole entry, looked up): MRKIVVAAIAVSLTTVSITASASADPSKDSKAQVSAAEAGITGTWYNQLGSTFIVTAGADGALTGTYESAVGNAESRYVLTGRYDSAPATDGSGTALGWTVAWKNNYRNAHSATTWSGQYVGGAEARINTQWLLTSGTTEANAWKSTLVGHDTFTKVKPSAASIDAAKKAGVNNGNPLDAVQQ

[16] = small-molecule binders of probe aInhba, primary screen, biochemical, small-molecule microarray, 635/667 nm fluorescence (AID 1148); conditions: higher = more signal;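 also: score merges 667nm spot fluorescence with signal-to-noise for antibody binding to printed compounds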
Torsin-1A (Homo sapiens) [17] = target: Torsin-1A (Homo sapiens) (UniProt O14656); assay: torsin A binders from cell lysate, primary screen, small-molecule microarray, wild-type, 635/667 nm (AID 1149); conditions: COS7 hTOR1A-WT lysate, 635 nm fluorescence, higher = more signal
Chain of Torsin-1A (Homo sapiens) (O14656 whole entry, looked up): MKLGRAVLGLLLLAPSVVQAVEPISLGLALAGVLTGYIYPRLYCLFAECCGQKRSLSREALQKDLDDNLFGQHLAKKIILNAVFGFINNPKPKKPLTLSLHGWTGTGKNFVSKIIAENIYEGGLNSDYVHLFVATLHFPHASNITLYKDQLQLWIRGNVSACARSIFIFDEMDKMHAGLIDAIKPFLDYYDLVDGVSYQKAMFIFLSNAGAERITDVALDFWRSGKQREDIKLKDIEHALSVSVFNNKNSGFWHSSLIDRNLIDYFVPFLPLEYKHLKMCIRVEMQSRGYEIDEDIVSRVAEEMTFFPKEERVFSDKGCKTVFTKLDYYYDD

Torsin-1A (Homo sapiens) [18] = target: Torsin-1A (Homo sapiens) (UniProt O14656); assay: small-molecule binders of mutant TOR1A in lysate, primary screen, cell lysate, small-molecule microarray, COS7 lysate, 635/667 nm fluorescence (AID 1150); conditions: COS7 hTOR1A mutant lysate, 635 nm fluorescence, higher = more signal;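 also: score pools 667 nm emission and signal to noise measuring lysate protein binding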
[19] = tested on: Sonic hedgehog protein (Shh); assay: small-molecule binders of Shh protein, primary screen, biochemical, small-molecule microarray, 635/667 nm fluorescence (AID 1151); conditions: small-molecule microarray binding, 635 nm fluorescence; higher = more signal;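 also: Shh protein binding to compounds spotted on small-molecule microarray slides; score combines spot fluorescence intensity with signal-to-noise across triplicate slides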

Row | Compound | composite z-score [1] | composite z-score [2] | composite z-score [3] | composite z-score [4] | composite z-score [5] | composite z-score [6] | z-score [7] | composite z-score (Lefty1) | composite z-score [8] | z-score [9] | composite z-score [10] | z-score [11] | z-score [12] | z-score [13] | z-score [14] | composite z-score [15] | composite z-score [16] | composite z-score (Torsin-1A (Homo sapiens) [17]) | composite z-score (Torsin-1A (Homo sapiens) [18]) | composite z-score [19]
1 | C[C@]1(C(=O)NCCN2CCOCC2)c2ccccc2C(=O)N(Cc2ccccc2)[C@H]1c1ccc(CO)cc1 | 1.6 | -0.385 | -0.43 | -0.665 | 0.0342 | -0.256 | -1.19 | -0.718 | -0.208 | 1.47 (inactive) | -0.21 | -1.82 (inactive) | -2.31 (inactive) | -0.412 (inactive) | -0.0192 (inactive) | -0.833 | -0.0405 | 0.403 | 0.915 | -0.928
2 | O=C1OCCC/C=C\[C@H]2OC34C=CCN(CCN5CCOCC5)C(=O)[C@H]3N(CCCCCO)C(=O)[C@@H]4C12 (stereo not given in full) | -0.265 | -2.02 | -1.29 | -1.25 | -0.267 | -0.821 | -0.203 | -0.84 | -0.858 | 0.32 (inactive) | -0.498 | 0.305 (inactive) | 1.67 (inactive) | 0.597 (inactive) | 0.515 (inactive) | -0.293 | 0.202 | -1.01 | -0.649 | 0.392
3 | COCCOC(=O)N1C(=O)[C@@]2(c3cc(C#CC4=CCCCC4)ccc31)[C@H](C(=O)NC[C@H](O)c1ccccc1)[C@H]1C(=O)O[C@H](c3ccccc3)[C@H](c3ccccc3)N1[C@@H]2c1ccc(OCCO)cc1 | 0.577 | 1.2 | 0.221 | 0.955 | 1.35 | 1.22 | -1.73 | 1.08 | 0.971 | -0.526 (inactive) | 0.374 | -2.96 (inactive) | 0.329 (inactive) | 0.0776 (inactive) | 1.2 (inactive) | 0.855 | 0.0446 | 0.481 | 0.0642 | 2.05
4 | Cc1ccc(S[C@]2(C(=O)NC3CC3)CC(=O)N(Cc3cc(C(F)(F)F)cc(C(F)(F)F)c3)[C@@H]2c2ccc(CO)cc2)cc1 | 1.79 | 0.489 | 0.389 | 0.182 | 1.2 | 0.411 | 0.232 | 0.821 | 0.31 | 1.22 (inactive) | 0.134 | -2.38 (inactive) | -1.59 (inactive) | -0.374 (inactive) | 0.121 (inactive) | -0.103 | -0.128 | -0.408 | 0.227 | 1.38
5 | CC(C)[Si](OCC[C@H]1O[C@]2(C(=O)N(Cc3ccccc3)c3ccccc32)[C@@H](C)[C@@H]1[Si](C)(C)O)(C(C)C)C(C)C | -0.197 | -0.694 | 0.104 | 0.618 | 0.122 | -0.206 | -0.761 | 0.218 | 0.128 | -0.183 (inactive) | 0.0427 | -0.555 (inactive) | 0.735 (inactive) | 0.223 (inactive) | -0.242 (inactive) | -0.0546 | -0.171 | 0.399 | -0.131 | 0.255
6 | CC(C)[C@H]1NC(=O)[C@@]23C(=O)N[C@@H](Cc4ccccc4)C2[C@H](C)[C@@]2(C)O[C@H]2C3/C=C/C/C=C\CNC(=O)[C@H](C)NC1=O (stereo not given in full) | 0.661 | -0.983 | -0.67 | -0.908 | -0.412 | 0.862 | -0.134 | -0.62 | -1.03 | -0.0632 (inactive) | -0.438 | -0.131 (inactive) | 0.0406 (inactive) | 0.306 (inactive) | 0.289 (inactive) | -1.07 | -0.151 | -0.96 | 0.237 | 0.203
7 | C=C(CCCC)/C(=C/C[C@@H](OC(=O)c1ccncc1)c1cccc(OCCO)c1)c1cc(C(=O)OC)ccc1OC | 0.541 | 1.17 | 0.0708 | 0.939 | 1.12 | 0.627 | 4.97 | 0.959 | 1.09 | -2.22 (inactive) | 0.153 | -1.36 (inactive) | -1.04 (inactive) | 13.4 (active) | -1.47 (inactive) | 0.788 | 0.0852 | 1.13 | 0.76 | 1.47
8 | O=C(NCC(F)(F)F)[C@@H]1c2ccccc2C(=O)N(Cc2ccccc2Cl)[C@H]1c1ccc(CO)cc1 | 0.752 | -0.778 | -0.844 | -0.81 | -0.607 | -0.434 | 0.97 | -1.23 | -0.742 | -0.565 (inactive) | -0.234 | 0.197 (inactive) | 0.072 (inactive) | 0.414 (inactive) | -0.65 (inactive) | -1.38 | -0.176 | -0.495 | 0.986 | -0.59
9 | C[N+](C)(C)CCCCNC(=O)[C@H]1C[C@H]2C(=O)NCC(=O)N2[C@H]1c1cccc(OCCO)c1 | 2.81 | 0.279 | -0.0181 | -0.0364 | 1.49 | 1.9 | -0.776 | 1.71 | 0.399 | -0.162 (inactive) | 0.668 | 0.148 (inactive) | -0.722 (inactive) | 0.419 (inactive) | -0.153 (inactive) | 0.0924 | -0.0044 | 1.21 | 0.961 | 2.17
10 | O=C1O[C@@H](c2ccccc2)[C@@H](c2ccccc2)N2[C@@H](c3ccc(OCCO)cc3)[C@]3(C(=O)Nc4ccc(C#CCCO)cc43)[C@@H](C(=O)N3CCN(c4ncccn4)CC3)[C@H]12 | 0.468 | 1 | 0.341 | 0.941 | 1.34 | 0.331 | -0.0856 | 0.635 | 1.2 | 0.47 (inactive) | 0.544 | -0.284 (inactive) | -0.132 (inactive) | 0.478 (inactive) | 0.0989 (inactive) | 0.509 | 0.0403 | 0.376 | 0.5 | 1.93
